The values below come from PubChem BioAssay (NCI).

Among the test systems are HT29 colon; SNB-75 CNS; SNB-19 CNS; U251 CNS; PC-3 prostate; SK-MEL-5 melanoma; UACC-62 melanoma; LOX IMVI melanoma; SK-MEL-28 melanoma; SK-MEL-2 melanoma; EKVX NSCLC; SN12C renal; UO-31 renal; TK-10 renal; ACHN renal; CAKI-1 renal; CCRF-CEM leukemia; MOLT-4 leukemia; A498 renal.
Common to all, as to assay: NCI-60 one-dose screen, 48 h (100 = growth as untreated, 0 = no growth, -100 = all killed)
Holding throughout (conditions): 10 µM unless noted

This is part of a sample that, as a whole, favours compounds with a hit. Of some 83,000 tested, about 20% had one in any assay.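 Negative percent growth values reflect cell death: -40 means 40% of the cells present at the start died, and -100 means all died.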 Values without a mark were called inactive. Calls of active or inactive are those of the source. How the source made its calls: active means growth percent below 10; inactive means the rest.

Take `CNC(=O)c1cc(Cn2nc(C)c(NC(=O)Nc3ccc(Cl)c(C(F)(F)F)c3)c2C)ccn1`: the growth is 92.4% in the experiment with HT29 colon; 68% in the experiment with SNB-75 CNS; 103% with SNB-19 CNS; 86.7% with U251 CNS; 79.4% with PC-3 prostate; 91.8% in the experiment on SK-MEL-5 melanoma. Also, the growth in the experiment with UACC-62 melanoma was 93.7%; with LOX IMVI melanoma, 98%; in the experiment on SK-MEL-28 melanoma it was 107%; with SK-MEL-2 melanoma it was 82.3%; in the experiment on EKVX NSCLC it was 102%; in the experiment on SN12C renal it was 98.6%. Moreover, the growth was 90.5% with UO-31 renal; 103% with TK-10 renal; 97.9% with ACHN renal; 93.6% with CAKI-1 renal; 92.1% in the experiment on CCRF-CEM leukemia; 90.8% with MOLT-4 leukemia.

As to `O=C(/C=C/c1ccc(Cl)cc1)c1ccc(NC(=O)N2CCN(c3cc4c(cc3F)c(=O)c(C(=O)O)cn4C3CC3)CC2)cc1`, the growth is 89.3% in the experiment with HT29 colon; 87.6% in the experiment on SNB-19 CNS; 92.4% with U251 CNS; 97.7% with PC-3 prostate; 93.6% in the experiment with SK-MEL-5 melanoma; 76.1% in the experiment with UACC-62 melanoma. Besides, the growth in the experiment on LOX IMVI melanoma is 6.5% (active); with SK-MEL-28 melanoma, 99.2%; in the experiment on SK-MEL-2 melanoma, 98.2%; in the experiment with EKVX NSCLC, 98.4%; in the experiment with SN12C renal it was 86.4%; in the experiment on UO-31 renal, 80.2%. The growth with TK-10 renal was 107%; in the experiment with ACHN renal, 101%; with CAKI-1 renal, 82.7%; in the experiment on CCRF-CEM leukemia, 72.2%; in the experiment with MOLT-4 leukemia, 92.1%.

As for `CCCOc1ccc(/C=N/Nc2cc(C)nc3ccc(Br)cc23)cc1`, the growth was 26.5% in the experiment with HT29 colon; 105% in the experiment with SNB-75 CNS; 101% in the experiment on SNB-19 CNS; 25.7% in the experiment on U251 CNS; 87.6% in the experiment with PC-3 prostate; 100% in the experiment with SK-MEL-5 melanoma. Moreover, the growth was 96.1% with UACC-62 melanoma; 59.9% in the experiment with LOX IMVI melanoma; 102% in the experiment with SK-MEL-28 melanoma; 93% in the experiment on SK-MEL-2 melanoma; 81.7% with EKVX NSCLC; 84.4% in the experiment with SN12C renal. Besides, the growth in the experiment with UO-31 renal was 72.6%; in the experiment on TK-10 renal, 111%; in the experiment with ACHN renal it was 97.7%; in the experiment on CAKI-1 renal it was 91.3%; in the experiment on CCRF-CEM leukemia, 28.3%; with MOLT-4 leukemia, 73.9%.

For `O=C1Nc2cc(-c3ccc(NS(=O)(=O)c4ccccc4)cc3)ccc2/C1=C/c1ccc[nH]1`, the growth is 84.2% in the experiment on HT29 colon; 98.5% with SNB-75 CNS; 98.1% in the experiment with SNB-19 CNS; 97.9% in the experiment with U251 CNS; 82.5% in the experiment on PC-3 prostate; 91.2% with SK-MEL-5 melanoma. Further, the growth in the experiment on UACC-62 melanoma is 89.3%; in the experiment with LOX IMVI melanoma it was 69.3%; in the experiment on SK-MEL-28 melanoma, 108%; with SK-MEL-2 melanoma, 112%; with EKVX NSCLC, 28.9%; in the experiment with SN12C renal, 96.2%. Further, the growth with UO-31 renal is 69.2%; in the experiment on TK-10 renal it was 68.9%; in the experiment with ACHN renal it was 88.5%; in the experiment on CAKI-1 renal it was 82.9%; in the experiment with CCRF-CEM leukemia it was 63.9%; in the experiment on MOLT-4 leukemia, 73.1%.

On to `O=S(=O)(NCCCNc1nccc(-c2c(-c3cccc(F)c3)nc3sccn23)n1)c1cccc(F)c1`, for which the growth in the experiment on SNB-75 CNS is 88.6%; in the experiment with SNB-19 CNS, 76.8%; in the experiment with U251 CNS, 70%; in the experiment with PC-3 prostate it was 27.1%; in the experiment with SK-MEL-5 melanoma, 13.5%; with UACC-62 melanoma, 6.36% (active). The growth in the experiment with LOX IMVI melanoma is 39%; in the experiment on SK-MEL-28 melanoma, 68.3%; with SK-MEL-2 melanoma, 47.6%; with EKVX NSCLC it was 52.4%; with SN12C renal it was 56.3%; in the experiment with UO-31 renal, 28.2%. The growth in the experiment with TK-10 renal was 72.3%; in the experiment on ACHN renal, 42.5%; with CAKI-1 renal, 41.5%; in the experiment with CCRF-CEM leukemia, 24.7%; with MOLT-4 leukemia it was 9.94% (active).

As for `Cn1ccc2c1CC1CN(Cc3ccco3)C(=O)C1C2C(=O)O` (stereo not drawn), the growth with HT29 colon is 101%; with SNB-75 CNS it was 74.3%; in the experiment on SNB-19 CNS, 98%; in the experiment with U251 CNS, 97.3%; in the experiment on PC-3 prostate it was 100%; in the experiment with SK-MEL-5 melanoma it was 102%. Further, the growth with UACC-62 melanoma is 95.5%; in the experiment with LOX IMVI melanoma, 94.6%; in the experiment with SK-MEL-28 melanoma, 101%; in the experiment with SK-MEL-2 melanoma, 99.2%; in the experiment with EKVX NSCLC, 91.1%; with SN12C renal it was 97.2%. For the same compound, the growth with UO-31 renal is 89.6%; in the experiment with TK-10 renal it was 102%; with ACHN renal it was 105%; with CAKI-1 renal, 94.1%; in the experiment with A498 renal, 98.3%; in the experiment on CCRF-CEM leukemia, 105%. The growth in the experiment on MOLT-4 leukemia was 103%.

In the case of `CCN(c1ccccc1)S(=O)(=O)c1cc([N+](=O)[O-])ccc1Cl`, the growth with HT29 colon was 63%; in the experiment with SNB-75 CNS, 66.2%; in the experiment on SNB-19 CNS, 85%; in the experiment on U251 CNS, 59.2%; in the experiment on PC-3 prostate it was 76.8%; in the experiment on SK-MEL-5 melanoma, 45.3%. Further, the growth was 57.5% in the experiment with UACC-62 melanoma; 52.4% with LOX IMVI melanoma; 88.8% in the experiment with SK-MEL-28 melanoma; 46.2% in the experiment on SK-MEL-2 melanoma; 88.3% with EKVX NSCLC; 60.7% with SN12C renal. Moreover, the growth was 53.9% in the experiment with UO-31 renal; 107% with TK-10 renal; 79.9% in the experiment on ACHN renal; 48.1% in the experiment on CAKI-1 renal; 71.9% in the experiment with A498 renal; 52% with CCRF-CEM leukemia.

Regarding `COc1ccc(C(C)=O)c(OC)c1`, the growth is 92% in the experiment with HT29 colon; 91.7% in the experiment with SNB-75 CNS; 100% with SNB-19 CNS; 101% in the experiment with U251 CNS; 91.1% in the experiment on PC-3 prostate; 107% with SK-MEL-5 melanoma. The growth was 96.1% in the experiment on UACC-62 melanoma; 103% in the experiment on LOX IMVI melanoma; 109% in the experiment on SK-MEL-28 melanoma; 94.6% in the experiment with SK-MEL-2 melanoma; 114% in the experiment on EKVX NSCLC; 106% in the experiment with SN12C renal. Moreover, the growth in the experiment on UO-31 renal is 97.4%; with TK-10 renal, 99.5%; with ACHN renal, 110%; in the experiment on CAKI-1 renal, 99.7%; with CCRF-CEM leukemia, 103%; in the experiment with MOLT-4 leukemia, 102%.
